In PubChem BioAssay (NCI):
Compounds without any hit were thinned out: in the full panel of roughly 79,000, 15% have a hit. Activity calls are given as the source filed them. Cut-off read from the data, not from the text of the source: active = growth inhibition above about 70%; inactive = the rest.

How the values were obtained:
[1] = NCI Yeast Anticancer Drug Screen. Data for the rad50 strain (AID 155);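 note: 0% = growth of vehicle-only cultures of the same strain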; conditions: S. cerevisiae rad50 strain growth inhibition, active compounds read high
In short: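 Relative growth inhibition (compound vs vehicle) was measured in yeast with a defined repair-gene alteration.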

[2] = NCI Yeast Anticancer Drug Screen. Data for the mec2-1 strain (AID 157); conditions: S. cerevisiae mec2-1 strain, active compounds read high
In short: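 Using mec2-1 yeast: add compound, measure growth, express inhibition versus vehicle-treated cultures.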

[3] = NCI Yeast Anticancer Drug Screen. Data for the sgs1 mgt1 strain (AID 161);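 note: 0% = growth of cultures given vehicle only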; conditions: S. cerevisiae sgs1 mgt1 strain, active compounds read high
In short: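 This yeast growth screen uses a strain with defined DNA-repair lesions; compound-treated growth is compared with vehicle-treated growth.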

[4] = NCI Yeast Anticancer Drug Screen. Data for the cln2 rad14 strain (AID 165);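 note: 0% = growth equal to vehicle treated cultures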; conditions: S. cerevisiae cln2 rad14 strain, active compounds read high
In short: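 Yeast strain cln2 rad14, bearing defects in cell cycle control and DNA repair, serves as the test system; values reflect growth inhibition compared with vehicle.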

[5] = NCI Yeast Anticancer Drug Screen. Data for the bub3 strain (AID 167); conditions: S. cerevisiae bub3 mutant strain, active compounds read high
In short: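 Screening used yeast with an engineered genetic alteration affecting cell cycle control. Compound-exposed cultures were compared with vehicle cultures, and reduced growth was taken as inhibition.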

[6] = NCI Yeast Anticancer Drug Screen. Data for the mlh1 rad18 strain (AID 175); conditions: S. cerevisiae mlh1 rad18 strain growth inhibition, active compounds read high
In short: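 Steps: expose repair-defective yeast to compound; measure growth; express inhibition against vehicle-treated controls.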

[7] = at 5.0 µM (retest, dose inferred, filed as 0.5)
[8] = at 50.0 µM (retest, dose inferred, filed as 5.0)

Measured: growth inhibition

COC(=O)/C=N/O
inactive: [1]; [7] -17% | [1]; [8] 7% | [1]; at 50.0 µM -19.4% | [2]; [7] -9% | [2]; [8] -6% | [2]; at 50.0 µM -6.9% | [3]; [7] -5% | [3]; [8] -4% | [3]; at 50.0 µM 8.85% | [4]; [7] 7% | [4]; [8] -1% | [4]; at 50.0 µM 0.85% | [5]; [7] -19% | [5]; [8] -1% | [5]; at 50.0 µM -14.9% | [6]; [7] -2% | [6]; [8] -6% | [6]; at 50.0 µM 36.3%

O=C1c2ccc(O)c(O)c2C(=O)c2c(O)ccc(O)c21
active: [1]; [7] 84% | [1]; [8] 95% | [1]; at 50.0 µM 73.2% | [2]; [7] 74% | [2]; [8] 95% | [3]; [7] 92% | [3]; [8] 95% | [4]; [8] 93% | [5]; [7] 85% | [5]; [8] 93% | [5]; at 50.0 µM 72% | [6]; [7] 91% | [6]; [8] 95% | [6]; at 50.0 µM 77.8%
inactive: [2]; at 50.0 µM 55.5% | [3]; at 50.0 µM 67.6% | [4]; [7] 34% | [4]; at 50.0 µM 56%

O=C(c1ccc(O)cc1)c1ccccc1O
inactive: [1]; [7] 6% | [1]; at 50.0 µM 63.8% | [2]; [7] -7% | [2]; [8] 23% | [2]; at 50.0 µM 37.2% | [3]; [7] -2% | [3]; [8] 14% | [3]; at 50.0 µM 44.4% | [4]; [7] -1% | [4]; [8] 3% | [4]; at 50.0 µM -7.55% | [5]; [7] 45% | [5]; [8] 41% | [5]; at 50.0 µM 17.9% | [6]; [7] -2% | [6]; [8] 23% | [6]; at 50.0 µM 51.6%
active: [1]; [8] 76%

CCCCCCCCCCCCCCCCn1cc(C(O)CN(C)C)c2ccccc21 (stereo not given)
active: [1]; [8] 98% | [2]; [8] 99% | [2]; at 50.0 µM 99.1% | [3]; [8] 98% | [4]; [8] 89% | [4]; at 50.0 µM 98.3% | [5]; [8] 98% | [6]; [8] 98% | [6]; at 50.0 µM 94.9%
inactive: [1]; [7] -4% | [1]; at 50.0 µM 32.2% | [2]; [7] -1% | [3]; [7] -1% | [3]; at 50.0 µM 49.5% | [4]; [7] -3% | [5]; [7] -4% | [5]; at 50.0 µM 39.6% | [6]; [7] -2%

COc1cc(/C=C2/N=C(c3ccccc3)N(C3=NNC4(C(=O)N3)c3ccccc3-c3ccccc34)NC2=O)ccc1O
inactive: [1]; [7] 4% | [1]; [8] 3% | [1]; at 50.0 µM 36.5% | [2]; [7] -1% | [2]; [8] 7% | [2]; at 50.0 µM -5.05% | [3]; [7] 6% | [3]; [8] 14% | [3]; at 50.0 µM 7.55% | [4]; [7] 3% | [4]; [8] 1% | [4]; at 50.0 µM -46.6% | [5]; [7] -2% | [5]; [8] -7% | [5]; at 50.0 µM 27.4% | [6]; [7] -17% | [6]; [8] 11% | [6]; at 50.0 µM 20.5%

CCC[CH2][Sn]([Cl])([CH2]CCC)[S]/C(C#N)=N/N=C/c1ccc(N(C)C)cc1
active: [1]; [7] 97% | [1]; [8] 98% | [1]; at 50.0 µM 98.2% | [2]; [7] 97% | [2]; [8] 98% | [2]; at 50.0 µM 98.8% | [3]; [7] 97% | [3]; [8] 98% | [3]; at 50.0 µM 98.8% | [4]; [7] 99% | [4]; [8] 98% | [4]; at 50.0 µM 97.9% | [5]; [7] 97% | [5]; [8] 98% | [5]; at 50.0 µM 98.8% | [6]; [7] 98% | [6]; [8] 97% | [6]; at 50.0 µM 98.7%

O=C(O)CSCc1cc2c3ccccc3sc2c2ccccc12
inactive: [1]; [7] 49% | [2]; [7] 29% | [3]; [7] 30% | [4]; [7] 52% | [5]; [7] 31% | [6]; [7] 35%
active: [1]; [8] 99% | [1]; at 50.0 µM 97.9% | [2]; [8] 99% | [2]; at 50.0 µM 97.2% | [3]; [8] 98% | [3]; at 50.0 µM 93.2% | [4]; [8] 99% | [4]; at 50.0 µM 97.7% | [5]; [8] 99% | [5]; at 50.0 µM 96.8% | [6]; [8] 99% | [6]; at 50.0 µM 98.5%

O=C(Nc1ccc(Br)cc1)Oc1ccccc1C(=O)Nc1ccccc1
inactive: [1]; [7] 6% | [2]; [7] 1% | [3]; [7] 0% | [4]; [7] 2% | [4]; at 50.0 µM 54.2% | [5]; [7] 5% | [6]; [7] 4%
active: [1]; [8] 95% | [1]; at 50.0 µM 79.1% | [2]; [8] 96% | [2]; at 50.0 µM 70.3% | [3]; [8] 98% | [3]; at 50.0 µM 91% | [4]; [8] 94% | [5]; [8] 98% | [5]; at 50.0 µM 89.9% | [6]; [8] 96% | [6]; at 50.0 µM 97.8%

CC(O[Si](C)(C)C(C)(C)C)C(=O)Sc1ccccn1 (stereo not given)
inactive: [1]; [7] -1% | [1]; [8] 66% | [2]; [7] -9% | [3]; [7] -6% | [3]; [8] 54% | [4]; [7] -10% | [5]; [7] -6% | [6]; [7] -9% | [6]; [8] 48%
active: [1]; at 50.0 µM 95.3% | [2]; [8] 97% | [2]; at 50.0 µM 97.2% | [3]; at 50.0 µM 95.5% | [4]; [8] 84% | [4]; at 50.0 µM 85.9% | [5]; [8] 99% | [5]; at 50.0 µM 93.9% | [6]; at 50.0 µM 94.7%

C[N+](C)(CCCCCCOc1c(Br)cc(Br)cc1Br)Cc1ccc(Br)o1
active: [1]; [7] 71% | [1]; [8] 99% | [1]; at 50.0 µM 99.5% | [2]; [8] 100% | [2]; at 50.0 µM 99.8% | [3]; [7] 84% | [3]; [8] 100% | [3]; at 50.0 µM 99.8% | [4]; [8] 99% | [4]; at 50.0 µM 99.2% | [5]; [8] 99% | [5]; at 50.0 µM 99.8% | [6]; [7] 83% | [6]; [8] 99% | [6]; at 50.0 µM 99.7%
inactive: [2]; [7] 38% | [4]; [7] 40% | [5]; [7] 61%
